In the supplement of paper PMC10981050:
Where “and” joins values, the source holds several entries; their conditions need not be identical. Equal entries are not always repeated.

What was measured:
Assay in all cases: cell viability relative to vehicle control; higher = less cytotoxic
Settings in all cases: 10 µM
[1] = system: K562
In short: (§1)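 Each screen used CRISPR-edited mutant and wild-type clones from four leukaemia lines. Compounds were acoustically dispensed at a single 10 µM dose, and CellTiter-Glo luminescence was read after 48 h with the supernatant first removed. Viability was analysed in Genedata Screener and given as percent of the on-plate vehicle control.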

[2] = system: MARIMO
In short: as §1

[3] = system: MOLM14
In short: as §1

[4] = system: OCI-AML2
In short: as §1

Structure (SMILES) | cell viability ([1]; SRSF2 genotype: SRSF2 P95H/wt) | cell viability ([1]; SRSF2 genotype: SRSF2 wt/wt) | cell viability ([2]; SRSF2 genotype: SRSF2 P95H/wt) | cell viability ([2]; SRSF2 genotype: SRSF2 wt/wt) | cell viability ([3]; SRSF2 genotype: SRSF2 P95H/wt) | cell viability ([3]; SRSF2 genotype: SRSF2 wt/wt) | cell viability ([4]; SRSF2 genotype: P95H/wt) | cell viability ([4]; SRSF2 genotype: wt/wt)
COc1ccnc(C[S+]([O-])c2nc3cc(OC(F)F)ccc3[nH]2)c1OC (stereo unspecified) [Pantoprazole sodium] | 98.7% and 96.7% | 95.9% | 97% | 101% | 96.5% | 97.3% | 95.7% | 104%
O=C(COc1ccc(Cl)cc1)NC1CCC(NC(=O)COc2ccc(Cl)cc2)CC1 (stereo not drawn) [ISRIB (trans-isomer)] | 96.3% and 97.5% | 100% | 103% | 102% | 107% | 98.7% | 99.2% | 95.9%
O=Cc1ccc(CO)o1 [5-Hydroxymethylfurfural] | 91.8% and 86.8% | 84% | 85% | 95.1% | 86.9% | 91.3% | 85.6% | 92.7%
COc1c2occc2cc2ccc(=O)oc12 [Methoxsalen (Oxsoralen)] | 108% and 106% | 107% | 106% | 106% | 105% | 111% | 98.1% | 107%
CCCCCCCCCCCCCCCC(=O)OCC [Ethyl palmitate] | 101% | 97.9% | 103% | 106% | 106% | 101% | 98% | 107%
Cc1nccn1CCC(C(N)=O)(c1ccccc1)c1ccccc1 [Imidafenacin] | 94.5% and 91.6% | 105% | 87.6% | 91.8% | 99.2% | 101% | 90.8% | 102%
Cc1cc(-n2c(=O)[nH]c(=O)n(C)c2=O)ccc1Oc1ccc(SC(F)(F)F)cc1 [Toltrazuril] | 105% and 104% | 103% | 107% | 109% | 99.7% | 101% | 105% | 104%
COc1cc2c(Oc3ccc4[nH]c(C)cc4c3F)ncnc2cc1OCCCN1CCCC1 [Cediranib (AZD2171)] | 4.41% and 2.97% | 11.7% | 55.1% | 48.3% | 2.27% | 1.47% | 9.24% | 21.7%
COC(=O)c1ccc2c(c1)nc(NC(=O)c1ccccc1)n2CCCc1ccccc1 | 77.8% and 75.4% | 79.5% | 70.1% | 91.6% | 87.9% | 93.7% | 64.5% | 68.7%
CC(=O)OC(C)(C)CCC(=O)[C@](C)(O)[C@H]1[C@H](O)C[C@@]2(C)[C@@H]3CC=C4[C@@H](C[C@H](O)[C@@H](O)C4(C)C)[C@]3(C)C(=O)C[C@]12C [Curcurbitacin IIA] | 67.7% and 75.2% | 77.4% | 80.9% | 87.6% | 34.7% | 22.4% | 21.4% | 28.8%
COc1cc(C)c2c(=O)c(-c3ccccc3)coc2c1 [5-Methyl-7-methoxyisoflavone] | 101% and 95.6% | 92.2% | 85.2% | 90.2% | 97.1% | 92.6% | 93.4% | 88.4%
CS(=O)(=O)c1ccc(-c2cnc(N)c(C(=O)Nc3ccccc3)n2)cc1 | 108% and 109% | 116% | 113% | 110% | 109% | 110% | 98.9% | 91.7%
NC(=O)c1ccc(N(C(N)=O)c2c(F)cccc2F)nc1-c1ccc(F)cc1F | 97.7% and 97.3% | 94.1% | 94% | 97.5% | 96.1% | 105% | 95.3% | 103%
Oc1cc(O)c(Cl)cn1 [Gimeracil] | 105% and 98.5% | 92.4% | 101% | 109% | 102% | 107% | 101% | 111%
CC1CCc2cc(F)cc3c(=O)c(C(=O)O)cn1c23 (stereo unspecified) [Flumequine] | 96.6% and 94.5% | 97.5% | 95.6% | 104% | 95.1% | 102% | 96.3% | 107%
O=C1c2c(O)ccc(O)c2C(=O)c2c(NCCNCCO)ccc(NCCNCCO)c21 [Mitoxantrone 2HCl] | 3.59% and 6.17% | 3.76% | 4.5% | 1.79% | 0.19% | 0.15% | 0.48% | 7.36%
Cc1ccc(-c2c(-c3nn(C)c4ncnc(N5CC[C@H](N6CCCCC6)C5)c34)cnn2C)cc1 | 92.8% and 98% | 105% | 96.5% | 98.5% | 95.1% | 101% | 103% | 102%
CC(C)c1cc(-c2n[nH]c(=O)n2-c2ccc3c(ccn3C)c2)c(O)cc1O [Ganetespib (STA-9090)] | 21.6% and 26.6% | 28.1% | 31.8% | 27% | 2.31% | 2.65% | 19.4% | 21.1%
COc1cccc2c1C(=O)c1c(O)c3c(c(O)c1C2=O)C[C@@](O)(C(=O)CO)C[C@@H]3O[C@H]1C[C@H](N)[C@H](O[C@@H]2CCCCO2)[C@H](C)O1 [Pirarubicin] | 9.97% and 17.9% | 15.8% | 5.07% | 2.51% | 0.15% | 0.13% | 0.2% | 0.51%
N#Cc1ccc(Oc2ccc3c(c2)COB3O)cc1 [Crisaborole (AN2728)] | 93.3% and 84% | 90.8% | 73.8% | 72.9% | 68.2% | 77.7% | 90% | 79.3%
COc1ccc(-c2cc(=O)c3c(O)c(OC)c(O)c(OC)c3o2)cc1 [Lysionotin] | 104% and 98% | 98.9% | 97.9% | 114% | 64% | 76.8% | 74.8% | 83%
Cc1ccccc1-c1cc(N2CCN(C)CC2)ncc1N(C)C(=O)C(C)(C)c1cc(C(F)(F)F)cc(C(F)(F)F)c1 [Netupitant] | 90.3% and 95.2% | 94.6% | 104% | 93.8% | 107% | 98.4% | 70.3% | 75.3%
